Data on 22 compounds can be found in PubChem BioAssay (EPA / NIEHS).

Each structure is given as a SMILES string. Records with an inconclusive call do not appear. The source made the active and inactive calls. Rule for the calls: active = hit-call score of the fitted dose curve at least 0.9, where 1 is the maximum; inconclusive = response in the unintended direction; inactive = score below 0.9.

In test [1] the target is human Phosphodiesterase 10 (PDE10), PDE10A (gene 10846) (UniProt Q9Y233). Description: NVS_ENZ_hPDE10: NovaScreen (NVS) Enzymatic Assay for human Phosphodiesterase 10 (PDE10) (AID 2283195). Put shortly: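 Fluorescence readout after mobility-shift separation of substrate and product, 1 h reaction with recombinant human enzyme. Single-concentration duplicates at 25 uM, then concentration-response up to 50 uM for chemicals reaching threshold; DMSO baseline.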

For test [2], the target named is human Phosphatase and Tensin Homolog (PTEN), PTEN (gene 5728) (UniProt P60484). Description: NVS_ENZ_hPTEN: NovaScreen (NVS) Enzymatic Assay for human Phosphatase and Tensin Homolog (PTEN) (AID 2283203). Put shortly:
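Loss of fluorescent product signal after mobility-shift separation reports PTEN activity, recombinant human enzyme, 1 h after compound addition. Single 25 uM duplicate screen, then concentration-response on actives; DMSO baseline.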

Test [3] has as its target human Protein Tyrosine Phosphatase Receptor Type F (PTPRF), PTPRF (gene 5792) (UniProt P10586). The test can be described thus: NVS_ENZ_hPTPRF: NovaScreen (NVS) Enzymatic Assay for human Protein Tyrosine Phosphatase Receptor Type F (PTPRF) (AID 2283213). Put shortly:
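Cell-free fluorescence enzyme assay with recombinant protein and substrate; product separated by electrophoretic mobility shift. Read 1 h after dosing, single 25 uM duplicate screen, then concentration-response up to 50 uM; loss of signal vs DMSO.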

Test [4] has as its target human Protein Tyrosine Phosphatase Receptor Type M (PTPRM), PTPRM (gene 5797) (UniProt P28827). Description: NVS_ENZ_hPTPRM: NovaScreen (NVS) Enzymatic Assay for human Protein Tyrosine Phosphatase Receptor Type M (PTPRM) (AID 2283215). Put shortly: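 Read-out is fluorescence after electrophoretic separation of substrate and product, taken 1.33 h post-dosing with recombinant enzyme. Compounds screened at 25 uM in duplicate, then concentration series for actives; activity as signal loss relative to DMSO.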

A further test has as its target PPP2CA (gene 5515) (UniProt P67775). The test can be described thus: NVS_ENZ_hPPP2CA: NovaScreen (NVS) Enzymatic Assay for human Protein Phosphatase 2 Aatalytic subunit Alpha (PPP2CA) (AID 2283199). Put shortly: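 Cell-free phosphatase activity: fluorescent substrate turnover by recombinant human enzyme, resolved by mobility shift at 1.33 h. Compounds passing the 25 uM duplicate primary screen were rerun in singleton series with a 50 uM top concentration.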

Test [5] deals with Serine/threonine-protein phosphatase PP1-alpha catalytic subunit (Homo sapiens) (UniProt P62136). Description: NVS_ENZ_hPPP1CA: NovaScreen (NVS) Enzymatic Assay for human Protein Phosphatase 1 Aatalytic subunit Alpha (PPP1CA) (AID 2283200). Put shortly: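 Chemicals were first screened in duplicate at 25 uM, and those passing threshold (e.g. 30% inhibition) were run as concentration series to 50 uM. Cell-free recombinant protein, 1.33 h read, fluorescent substrate/product mobility-shift detection, normalised to DMSO.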

Test [6] deals with human Protein Tyrosine Phosphatase Non-receptor Type 4 (PTPN4), PTPN4 (gene 5775) (UniProt P29074). The test can be described thus: NVS_ENZ_hPTPN4: NovaScreen (NVS) Enzymatic Assay for human Protein Tyrosine Phosphatase Non-receptor Type 4 (PTPN4) (AID 2283208). Put shortly:
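Screened in duplicate at 25 uM, with hits then titrated to a top concentration of 50 uM. Recombinant Sf9-derived PTPN4 turnover was read by fluorescence with electrophoretic separation, 1.33 h after compound addition. DMSO served as baseline.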

In test [7] the target is human Protein Phosphatase, Mg2+/Mn2+ Dependent 1A (PPM1A), PPM1A (gene 5494) (UniProt P35813). The test can be described thus: NVS_ENZ_hPPM1A: NovaScreen (NVS) Enzymatic Assay for human Protein Phosphatase, Mg2+/Mn2+ Dependent 1A (PPM1A) (AID 2283198). Put shortly:
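Primary screen in duplicate at 25 uM, with actives then titrated to a maximum of 50 uM. Recombinant PPM1A dephosphorylation of fluorescent substrate measured at 1 h, with substrate and product separated by mobility shift; inhibition fitted against DMSO.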

The target in test [8] is human Protein Tyrosine Phosphatase Receptor Type C (PTPRC), PTPRC (gene 5788) (UniProt P08575). Description: NVS_ENZ_hPTPRC: NovaScreen (NVS) Enzymatic Assay for human Protein Tyrosine Phosphatase Receptor Type C (PTPRC) (AID 2283212). Put shortly: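 Absorbance-based phosphatase activity of human PTPRC protein extracted from yeast was measured 1 h post-dosing. Compounds first tested at 25 uM in duplicate, then those passing threshold in singleton concentration series to 50 uM.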

The target in test [9] is human Rho Associated Coiled-coil Containing Protein Kinase 1 (ROCK1), ROCK1 (gene 6093) (UniProt Q13464). The test can be described thus: NVS_ENZ_hROCK1: NovaScreen (NVS) Enzymatic Assay for human Rho Associated Coiled-coil Containing Protein Kinase 1 (ROCK1) (AID 2283214). Put shortly:
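Compounds first run in duplicate at 25 uM against recombinant human ROCK1, then followed in concentration series. Kinase activity was read 1 h post-dosing by fluorescence with mobility-shift separation, as signal loss relative to DMSO.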

Test [10] has as its target human Protein Tyrosine Phosphatase Non-receptor Type 9 (PTPN9), PTPN9 (gene 5780) (UniProt P43378). The test can be described thus: NVS_ENZ_hPTPN9: NovaScreen (NVS) Enzymatic Assay for human Protein Tyrosine Phosphatase Non-receptor Type 9 (PTPN9) (AID 2283209). Put shortly:
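Sf9-expressed enzyme in a cell-free assay, fluorescence read 1.33 h after dosing with mobility-shift separation of substrate and product. Tested at 25 uM in duplicate, then up to 50 uM; signal loss versus DMSO.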

Test [11] has as its target human Protein Tyrosine Phosphatase Non-receptor Type 6 (PTPN6), PTPN6 (gene 5777) (UniProt P29350). Description: NVS_ENZ_hPTPN6: NovaScreen (NVS) Enzymatic Assay for human Protein Tyrosine Phosphatase Non-receptor Type 6 (PTPN6) (AID 2283210). Put shortly:
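Recombinant human PTPN6 from SF9 cells, enzyme activity followed by fluorescence after mobility-shift separation of substrate and product at 1.33 h. Chemicals first tested at a single 25 uM in duplicate, then confirmed across concentration series; loss of signal relative to DMSO.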

The target in test [12] is human Phosphoinositide 3-kinase alpha (PI3Ka), PIK3CA (gene 5290) (UniProt P42336). The test can be described thus: NVS_ENZ_hPI3Ka: NovaScreen (NVS) Enzymatic Assay for human Phosphoinositide 3-kinase alpha (PI3Ka) (AID 2283196). Put shortly: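 Recombinant human PI3Kα with fluorescent substrate, 1 h, product separated by electrophoretic mobility shift; 25 uM duplicate screen, hits (e.g., 30% inhibition) retested singly up to 50 uM; loss of signal vs DMSO.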

Test [13] addresses human Protein Tyrosine Phosphatase Non-receptor Type 1 (PTPN1), PTPN1 (gene 5770) (UniProt P18031). Description: NVS_ENZ_hPTPN1: NovaScreen (NVS) Enzymatic Assay for human Protein Tyrosine Phosphatase Non-receptor Type 1 (PTPN1) (AID 2283201). Put shortly: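 Chemicals were first tested in duplicate at 25 uM, and those passing threshold went on to singleton concentration series topping at 50 uM. Recombinant enzyme, specific substrate, product separated by mobility shift, fluorescence read at 1.33 h; activity loss relative to DMSO.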

In test [14] the target is Tyrosine-protein phosphatase non-receptor type 11 (Homo sapiens) (UniProt Q06124). Description: NVS_ENZ_hPTPN11: NovaScreen (NVS) Enzymatic Assay for human Protein Tyrosine Phosphatase Non-receptor Type 11 (PTPN11) (AID 2283202). Put shortly: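 Compounds first tested in duplicate at 25 uM; those reaching ~30% inhibition rerun in singleton concentration-response, top 50 uM. Phosphatase activity measured after 0.5 h by fluorescence with mobility-shift separation, relative to DMSO.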

Test [15] addresses Tyrosine-protein phosphatase non-receptor type 12 (Homo sapiens) (UniProt Q05209). The test can be described thus: NVS_ENZ_hPTPN12: NovaScreen (NVS) Enzymatic Assay for human Protein Tyrosine Phosphatase Non-receptor Type 12 (PTPN12) (AID 2283204). Put shortly:
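Single-concentration duplicates (25 uM) preceded singleton concentration-response up to 50 uM for chemicals passing threshold. Cell-free recombinant PTPN12 activity was read 1.33 h after dosing via fluorescence after mobility-shift separation; loss of signal versus DMSO.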

The target in test [16] is Tyrosine-protein phosphatase non-receptor type 13 (Homo sapiens) (UniProt Q12923). The test can be described thus: NVS_ENZ_hPTPN13: NovaScreen (NVS) Enzymatic Assay for human Protein Tyrosine Phosphatase Non-receptor Type 13 (PTPN13) (AID 2283205). Put shortly:
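Screened first at a single 25 uM in duplicate; compounds passing the threshold (e.g. 30% inhibition) were rerun in concentration series, top 50 uM. Recombinant enzyme, fluorescent substrate, mobility-shift separation, 0.5 h read. Data fitted as inhibition relative to DMSO.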

Test [17] deals with Tyrosine-protein phosphatase non-receptor type 14 (Homo sapiens) (UniProt Q15678). Description: NVS_ENZ_hPTPN14: NovaScreen (NVS) Enzymatic Assay for human Protein Tyrosine Phosphatase Non-receptor Type 14 (PTPN14) (AID 2283206). Put shortly: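 Fluorescent substrate turnover by recombinant human PTPN14 was measured 0.5 h after compound addition, with substrate and product separated by mobility shift. Single-point screening at 25 uM, then concentration-response up to 50 uM for chemicals meeting threshold (e.g., 30% inhibition).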

Test [18] deals with human Protein Tyrosine Phosphatase Non-receptor Type 2 (PTPN2), PTPN2 (gene 5771) (UniProt P17706). The test can be described thus: NVS_ENZ_hPTPN2: NovaScreen (NVS) Enzymatic Assay for human Protein Tyrosine Phosphatase Non-receptor Type 2 (PTPN2) (AID 2283207). Put shortly:
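Activity measured as fluorescence after mobility-shift separation of substrate and product, 1 h after compound. Duplicate single-point 25 uM primary testing, concentration series for actives; inhibition scored as signal loss relative to DMSO baseline.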

The target of test [19] is human Protein Tyrosine Phosphatase Receptor Type B (PTPRB), PTPRB (gene 5787) (UniProt P23467). The test can be described thus: NVS_ENZ_hPTPRB: NovaScreen (NVS) Enzymatic Assay for human Protein Tyrosine Phosphatase Receptor Type B (PTPRB) (AID 2283211). Put shortly: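 Recombinant human PTPRB with a fluorescent substrate, product separated by electrophoretic mobility shift; read 1 h after dosing. Primary screen in duplicate at 25 uM; actives then retested in concentration series; loss of signal versus DMSO.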

human Protein Tyrosine Phosphatase Non-receptor Type 9 (PTPN9), PTPN9 (gene 5780), sequence (P43378 whole entry, looked up): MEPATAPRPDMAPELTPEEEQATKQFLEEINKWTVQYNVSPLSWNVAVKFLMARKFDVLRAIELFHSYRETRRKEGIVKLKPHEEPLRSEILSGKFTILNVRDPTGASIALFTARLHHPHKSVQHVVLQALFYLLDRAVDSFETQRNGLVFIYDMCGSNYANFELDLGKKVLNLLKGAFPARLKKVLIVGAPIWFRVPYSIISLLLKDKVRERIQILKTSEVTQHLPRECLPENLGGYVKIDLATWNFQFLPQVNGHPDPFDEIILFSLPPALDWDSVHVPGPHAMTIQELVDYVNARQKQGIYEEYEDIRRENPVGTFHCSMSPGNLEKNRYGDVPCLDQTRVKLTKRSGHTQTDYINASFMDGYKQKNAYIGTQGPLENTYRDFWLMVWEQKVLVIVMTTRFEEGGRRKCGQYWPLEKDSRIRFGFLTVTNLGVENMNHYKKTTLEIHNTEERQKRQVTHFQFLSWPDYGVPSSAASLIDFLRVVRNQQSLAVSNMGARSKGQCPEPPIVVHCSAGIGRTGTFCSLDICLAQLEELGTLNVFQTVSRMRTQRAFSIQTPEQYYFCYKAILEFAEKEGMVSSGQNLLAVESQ
human Protein Tyrosine Phosphatase Non-receptor Type 4 (PTPN4), PTPN4 (gene 5775), sequence (P29074 whole entry, looked up): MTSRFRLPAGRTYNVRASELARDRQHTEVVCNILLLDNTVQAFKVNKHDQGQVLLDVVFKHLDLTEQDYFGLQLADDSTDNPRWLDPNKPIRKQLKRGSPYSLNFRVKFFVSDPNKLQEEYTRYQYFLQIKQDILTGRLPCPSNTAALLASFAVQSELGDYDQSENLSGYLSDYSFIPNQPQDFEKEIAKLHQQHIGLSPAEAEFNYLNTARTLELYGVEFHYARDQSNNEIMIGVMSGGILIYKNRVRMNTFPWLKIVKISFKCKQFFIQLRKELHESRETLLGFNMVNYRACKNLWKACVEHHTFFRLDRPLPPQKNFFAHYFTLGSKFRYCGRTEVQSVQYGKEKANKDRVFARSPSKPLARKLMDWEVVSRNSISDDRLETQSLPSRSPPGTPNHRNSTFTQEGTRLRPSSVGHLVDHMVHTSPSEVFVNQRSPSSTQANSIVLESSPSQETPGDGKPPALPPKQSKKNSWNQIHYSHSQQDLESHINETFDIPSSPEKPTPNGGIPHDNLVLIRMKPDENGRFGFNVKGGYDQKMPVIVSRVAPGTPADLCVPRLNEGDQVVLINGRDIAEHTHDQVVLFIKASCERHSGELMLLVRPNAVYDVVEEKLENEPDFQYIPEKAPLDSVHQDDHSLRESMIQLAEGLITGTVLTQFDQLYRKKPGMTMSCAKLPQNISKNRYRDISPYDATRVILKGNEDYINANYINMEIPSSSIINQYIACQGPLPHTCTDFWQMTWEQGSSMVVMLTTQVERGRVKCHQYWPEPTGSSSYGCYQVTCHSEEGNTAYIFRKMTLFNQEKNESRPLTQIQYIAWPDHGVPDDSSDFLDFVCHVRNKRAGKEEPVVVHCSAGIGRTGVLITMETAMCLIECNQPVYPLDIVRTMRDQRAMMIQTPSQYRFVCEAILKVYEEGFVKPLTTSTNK
Tyrosine-protein phosphatase non-receptor type 11 (Homo sapiens), sequence (Q06124 whole entry, looked up): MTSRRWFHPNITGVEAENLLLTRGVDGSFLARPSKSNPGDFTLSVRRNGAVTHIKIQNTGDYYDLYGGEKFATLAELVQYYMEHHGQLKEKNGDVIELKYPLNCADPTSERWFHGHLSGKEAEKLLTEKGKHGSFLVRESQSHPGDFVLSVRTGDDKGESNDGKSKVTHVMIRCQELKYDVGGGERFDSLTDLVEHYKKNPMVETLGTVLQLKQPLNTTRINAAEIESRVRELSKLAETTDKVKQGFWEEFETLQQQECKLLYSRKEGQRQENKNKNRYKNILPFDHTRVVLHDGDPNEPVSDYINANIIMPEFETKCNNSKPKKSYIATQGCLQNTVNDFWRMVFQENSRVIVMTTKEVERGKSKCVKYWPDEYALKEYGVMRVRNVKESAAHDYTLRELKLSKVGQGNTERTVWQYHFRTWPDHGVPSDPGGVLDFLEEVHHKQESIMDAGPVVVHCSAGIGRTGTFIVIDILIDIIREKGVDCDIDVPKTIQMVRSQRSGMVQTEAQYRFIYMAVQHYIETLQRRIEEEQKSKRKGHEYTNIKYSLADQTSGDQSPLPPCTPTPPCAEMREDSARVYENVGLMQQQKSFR
human Phosphatase and Tensin Homolog (PTEN), PTEN (gene 5728), sequence (P60484 whole entry, looked up): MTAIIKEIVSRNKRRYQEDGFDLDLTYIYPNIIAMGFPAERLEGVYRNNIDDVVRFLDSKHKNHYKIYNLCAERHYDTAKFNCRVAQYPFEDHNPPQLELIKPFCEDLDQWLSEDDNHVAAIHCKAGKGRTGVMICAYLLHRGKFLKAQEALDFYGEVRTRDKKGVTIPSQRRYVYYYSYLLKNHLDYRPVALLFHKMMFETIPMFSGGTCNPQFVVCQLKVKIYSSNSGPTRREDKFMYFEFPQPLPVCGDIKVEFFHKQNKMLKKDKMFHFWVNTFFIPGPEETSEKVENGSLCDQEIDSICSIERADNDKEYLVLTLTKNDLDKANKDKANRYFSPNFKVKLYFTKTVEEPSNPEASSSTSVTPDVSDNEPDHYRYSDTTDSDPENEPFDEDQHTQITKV
human Protein Tyrosine Phosphatase Non-receptor Type 2 (PTPN2), PTPN2 (gene 5771), sequence (P17706 whole entry, looked up): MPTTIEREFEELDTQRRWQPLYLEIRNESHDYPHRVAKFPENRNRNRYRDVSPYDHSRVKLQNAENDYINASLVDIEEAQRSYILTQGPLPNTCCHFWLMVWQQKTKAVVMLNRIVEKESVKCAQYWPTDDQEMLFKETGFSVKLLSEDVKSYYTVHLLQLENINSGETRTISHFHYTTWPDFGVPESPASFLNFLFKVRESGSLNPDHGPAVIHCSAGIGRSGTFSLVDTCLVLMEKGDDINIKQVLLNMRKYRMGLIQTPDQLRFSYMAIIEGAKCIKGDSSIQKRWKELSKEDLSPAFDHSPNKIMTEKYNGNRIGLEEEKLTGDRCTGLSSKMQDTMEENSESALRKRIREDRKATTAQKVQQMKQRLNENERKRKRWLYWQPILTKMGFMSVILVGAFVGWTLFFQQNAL
human Protein Tyrosine Phosphatase Receptor Type F (PTPRF), PTPRF (gene 5792), sequence (P10586 whole entry, looked up): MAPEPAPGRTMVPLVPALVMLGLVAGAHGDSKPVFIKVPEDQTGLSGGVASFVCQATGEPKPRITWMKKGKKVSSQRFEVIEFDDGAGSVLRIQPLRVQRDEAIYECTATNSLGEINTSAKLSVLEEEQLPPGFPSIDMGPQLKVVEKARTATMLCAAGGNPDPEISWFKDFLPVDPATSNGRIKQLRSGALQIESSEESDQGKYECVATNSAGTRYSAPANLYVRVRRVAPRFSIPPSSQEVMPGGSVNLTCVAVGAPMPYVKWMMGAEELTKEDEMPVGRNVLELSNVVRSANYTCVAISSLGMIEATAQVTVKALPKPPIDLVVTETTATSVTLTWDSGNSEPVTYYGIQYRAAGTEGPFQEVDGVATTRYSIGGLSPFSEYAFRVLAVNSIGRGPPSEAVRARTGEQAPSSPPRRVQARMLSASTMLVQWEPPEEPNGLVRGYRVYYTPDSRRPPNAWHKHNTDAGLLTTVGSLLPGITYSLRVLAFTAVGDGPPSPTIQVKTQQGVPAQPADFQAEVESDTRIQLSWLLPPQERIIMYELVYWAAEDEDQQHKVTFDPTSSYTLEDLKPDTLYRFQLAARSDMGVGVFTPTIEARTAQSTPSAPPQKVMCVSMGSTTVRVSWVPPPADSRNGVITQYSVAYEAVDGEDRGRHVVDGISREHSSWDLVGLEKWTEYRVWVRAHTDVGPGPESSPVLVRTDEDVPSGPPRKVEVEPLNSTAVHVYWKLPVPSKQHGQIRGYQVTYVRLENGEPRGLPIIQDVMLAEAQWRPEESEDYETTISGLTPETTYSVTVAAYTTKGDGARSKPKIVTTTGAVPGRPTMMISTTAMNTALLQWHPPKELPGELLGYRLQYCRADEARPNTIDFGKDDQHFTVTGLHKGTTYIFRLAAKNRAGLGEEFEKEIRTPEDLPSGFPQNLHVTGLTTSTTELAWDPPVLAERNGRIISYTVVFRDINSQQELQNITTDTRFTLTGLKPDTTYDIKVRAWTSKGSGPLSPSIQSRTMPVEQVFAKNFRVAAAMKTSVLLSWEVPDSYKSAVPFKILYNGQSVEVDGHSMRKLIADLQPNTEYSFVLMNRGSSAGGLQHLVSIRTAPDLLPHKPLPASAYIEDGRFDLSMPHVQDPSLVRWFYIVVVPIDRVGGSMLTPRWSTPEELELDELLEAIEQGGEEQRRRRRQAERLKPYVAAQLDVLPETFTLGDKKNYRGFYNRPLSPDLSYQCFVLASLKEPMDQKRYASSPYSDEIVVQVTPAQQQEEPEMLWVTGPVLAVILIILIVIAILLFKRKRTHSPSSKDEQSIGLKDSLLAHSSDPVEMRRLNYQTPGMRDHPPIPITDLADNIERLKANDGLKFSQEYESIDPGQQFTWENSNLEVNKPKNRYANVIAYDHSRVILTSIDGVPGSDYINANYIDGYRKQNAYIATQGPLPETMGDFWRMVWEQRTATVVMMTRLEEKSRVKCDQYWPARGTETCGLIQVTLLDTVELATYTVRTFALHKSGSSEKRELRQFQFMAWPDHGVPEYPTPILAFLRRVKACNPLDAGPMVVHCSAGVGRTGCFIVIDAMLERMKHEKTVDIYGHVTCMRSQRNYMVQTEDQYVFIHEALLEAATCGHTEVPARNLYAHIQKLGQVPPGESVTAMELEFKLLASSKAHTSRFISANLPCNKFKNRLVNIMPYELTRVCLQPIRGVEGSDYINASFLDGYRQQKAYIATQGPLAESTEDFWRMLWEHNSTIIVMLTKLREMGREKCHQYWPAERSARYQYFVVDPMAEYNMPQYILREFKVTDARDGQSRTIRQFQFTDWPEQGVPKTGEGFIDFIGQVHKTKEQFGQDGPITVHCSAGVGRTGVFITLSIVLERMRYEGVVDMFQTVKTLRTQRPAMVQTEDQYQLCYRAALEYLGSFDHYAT

Regarding `O=S(=O)(O)C(F)(F)C(F)(F)C(F)(F)C(F)(F)C(F)(F)C(F)(F)F`, the compound was classed as inactive in test [1], in test [2], in test [3] and in test [4].

On to `Cc1cc(-c2ccc(N)c(C)c2)ccc1N`, for which the call (with PPP2CA (gene 5515); in test [5]) was inactive.

On to `CN(C)c1nc(=O)n(C2CCCCC2)c(=O)n1C`, for which the outcome in test [6] was inactive.

For `CCC(C)c1cc([N+](=O)[O-])cc([N+](=O)[O-])c1O` (stereo not given), the compound was classed as inactive in test [7]. Moreover, in test [8], the AC50 – broadly, the concentration at which the activity in the assay is half-maximal – is 25 µM (active).

Regarding `Cc1cc2c3c(c1)C(c1ccccc1)=N[C@@H](NC(=O)c1ccncc1)C(=O)N3CC2`, the AC50 in [1] is 5.66 µM (active). The result in test [7] and in test [4] was inactive.

For `CC#Cc1cc(C)nc(Nc2ccccc2)n1`, in test [9], the compound was called inactive.

As for `Clc1ccc(C(c2ccccc2Cl)C(Cl)(Cl)Cl)cc1` (stereo not given), the compound was classed as inactive in test [7] and in test [5].

Regarding `C=CC(N)=O`, the compound was called inactive in [7] and in [3].

Turning to `ClC1=C(Cl)[C@]2(Cl)[C@@H]3[C@@H](Cl)[C@H]4O[C@H]4[C@@H]3C1(Cl)C2(Cl)Cl`, in [5], the call was inactive.

For `Cc1cccc([N+](=O)[O-])c1`, the outcome in [5] and in [2] was inactive.

On to `O=C(O)C(F)(F)C(F)(F)C(F)(F)C(F)(F)C(F)(F)C(F)(F)C(F)(F)C(F)(F)C(F)(F)F`, for which the AC50 was 43.3 µM (active) in test [5] and 15.8 µM (active) in test [8].

Consider `C1CC2OC2CC1C1CO1` (stereo not given), for which the result in test [10] and in test [11] was inactive.

On to `CC1=C2C[C@H]3[C@@H](CC=C4C[C@@H](O)CC[C@@]43C)[C@@H]2CC[C@]12O[C@@H]1C[C@H](C)CN[C@H]1[C@H]2C`, for which the result in test [1], in [12], in test [13], in test [14], in [15] and in test [17] was inactive. In test [10], the call was inactive. In addition, the AC50 is 6.4 µM (active) in [16] and 16 µM (active) in [6].

Regarding `Oc1ccc(Cl)cc1Cl`, the result in test [3] was inactive.

Turning to `CC(C)C(=O)OCC(C)(C)C(OC(=O)C(C)C)C(C)C` (stereo not given), the outcome in [1], in test [12], in test [5], in test [16], in [18] and in test [6] was inactive. For the same compound, the compound was called inactive in test [4].

On to `O=C(O)C(F)(F)C(F)(F)C(F)(F)C(F)(F)C(F)(F)C(F)(F)C(F)(F)C(F)(F)F`, for which the result in [13], in test [2], in test [15], in [19], in test [3] and in [4] was inactive. Also, the AC50 in [10] is 25 µM (active).

`Oc1ccc(C(c2ccc(O)cc2)(C(F)(F)F)C(F)(F)F)cc1`: the outcome in test [13] and in test [14] was inactive.

In the case of `Nn1cnnc1`, the outcome in test [11] was inactive.

Regarding `O=C(O)C(F)(F)C(F)(F)C(F)(F)C(F)(F)C(F)(F)F`, the compound was classed as inactive in test [1], in test [13], in [14], in [2], in [18] and in [6]. For the same compound, the outcome in test [10] and in test [19] was inactive.

For `CCOCCOC(C)=O`, the compound was classed as inactive in test [13] and in test [11].

As for `NS(=O)(=O)C(F)(F)C(F)(F)C(F)(F)C(F)(F)C(F)(F)C(F)(F)C(F)(F)C(F)(F)F`, the compound was called inactive in test [7].

With `Cc1cc(O)ccc1Cl`, the result in test [18], in [10] and in test [11] was inactive.
